Shown are actives, neighbours in structure and some others; about 6.2% of the full set was active somewhere.
GRIN3A LBD mod: binders of NR3A ligand-binding domain, primary screen, biophysical, differential scanning fluorimetry, uHTS | NR3A LBD differential scanning fluorimetry, Tm shift; 0% = protein alone, 100% = glycine-bound protein | Tm shift relative to glycine control, % at 25 µM | hit rate 2.5% among 340,000 | AID 1259313, 2017;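 active = melting temperature shift of at least 10% of the positive control shift, at one fixed dose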
AI-2 QS modul: Vibrio harveyi AI-2 quorum sensing modulators, primary screen, JMH597 strain, luminescence/OD600 ratio. Vibrio harveyi JMH597 AI-2 luminescence/OD600 ratio, 9 h; active compounds read low; strain lacks LuxN and CqsS sensors; 0 = neutral-control median. hit rate 0.4% among 300,000. activity change, % at 7.5 µM; in the data active = activity change below about -75%, passing the limit was not always enough;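 also: luminescence divided by OD600 gain over 9 h not by final OD600 alone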
Mot1-301 SUMO: yeast Mot1-301 growth rescue at high temperature, primary screen, SUMOylation pathway inhibitor project, S. cerevisiae, ATP luminescence, 38.5C; growth rescue, % at 18.8 µM; AID 2716, 2010; hit rate 1% among 320,000; S. cerevisiae Mot1-301 growth rescue; percent above DMSO median, 100 means doubled;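 active = every valid replicate shows activation above 250% relative to neutral control wells; inactive = the rest, any valid replicate at or below 250%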
H9c2 protect: cardioprotection against H2O2-induced cell death, primary screen, uHTS, H9c2 cells, ATPLite luminescence | H9c2 cardiomyocytes, H2O2 injury protection, 2 h | protection from H2O2 cell death, % at 20 µM | hit rate 0.63% among 360,000 | AID 588492, 2011;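 active = compounds giving at least 50% protection of heart cells from peroxide-induced death in the single-dose screen, raw or plate-pattern-corrected value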
NTR1 ag: agonists of human NTR1, primary screen, imaging, U2OS cells, beta-arrestin-GFP, high content | NTR1-U2OS beta-arrestin-GFP spot imaging, agonist mode | hit rate 0.17% among 330,000 | Neurotensin receptor type 1 (Homo sapiens), P30989 | activation, % at 20 µM | AID 493036, 2011;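 active = activation at or above 40% of the spot to cytoplasm intensity ratio, with at least 20 cells analyzed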
Target sequence (P30989 whole entry, looked up): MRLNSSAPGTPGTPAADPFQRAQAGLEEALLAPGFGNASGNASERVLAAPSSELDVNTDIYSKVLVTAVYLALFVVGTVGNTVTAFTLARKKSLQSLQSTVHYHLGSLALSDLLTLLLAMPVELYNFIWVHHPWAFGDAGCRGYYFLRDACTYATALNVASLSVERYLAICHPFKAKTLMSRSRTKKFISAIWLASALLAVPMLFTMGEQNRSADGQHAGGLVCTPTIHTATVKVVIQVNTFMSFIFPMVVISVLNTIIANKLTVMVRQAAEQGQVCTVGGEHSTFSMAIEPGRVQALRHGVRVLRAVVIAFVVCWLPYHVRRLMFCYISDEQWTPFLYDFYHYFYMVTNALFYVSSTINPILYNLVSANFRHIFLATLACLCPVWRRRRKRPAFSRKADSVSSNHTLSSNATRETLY
AHR act: AHR activators, primary screen, cell-based, luminescence, luciferase reporter, human; Aryl hydrocarbon receptor (Homo sapiens), P35869; AHR-responsive luciferase reporter cells; activation, % at 5 µM; hit rate 2.5% among 320,000; AID 2796, 2010; in the data active = activation above about 47%
Hits are given with their value; – = inactive; · = not tested or not shown.

SMILES	GRIN3A LBD mod	AI-2 QS modul	Mot1-301 SUMO	H9c2 protect	NTR1 ag	AHR act
O=c1[nH]c(CN2CCNCC2)nc2ccccc12	–	–	–	–	–	–
C=C1C(C)C2C(Cc3ccccc3)NC(=O)C23C(OC(C)=O)C=CC(C)(O)CC(C)CC=CC3C1O (stereo not given)	–	·	·	–	·	·
O=c1[nH]c(=S)n(Cc2ccco2)c(O)c1C=NCc1cccs1	–	–	–	–	–	–
O=C1C(Br)C2CCC1C2C(=O)O (stereo not given)	·	·	·	–	·	·
FC(F)(F)c1ccc2c(c1)ncn2C1CCN(Cc2nnnn2C2CCCCC2)CC1	–	–	–	–	–	56
CN1CCCC2c3ccccc3CCC21 (stereo not given)	·	·	·	–	·	·
CC/C(=N\N1CCCCCC1)c1c(O)n(-c2ccc(C)cc2)c(=O)[nH]c1=O	21	–	–	–	–	–
COC12c3ccccc3-c3ccccc3C1C(C(=O)O)C2C(=O)O (stereo not given)	·	·	·	–	·	·
O=c1c2ccccc2nc(/C=C/c2ccccc2O)n1-c1ccccc1O	·	–	–	–	–	47
C/C(=N\N1CCCCCC1)c1c(O)n(-c2ccc(C)cc2)c(=O)[nH]c1=O	–	–	–	–	–	–
CS(=O)(=O)c1ccc(C2=C(CNC(=O)c3ccc([N+](=O)[O-])cc3)[C@H]3CC[C@@H](C2)N3CCOc2ccccc2)cc1	·	·	·	–	·	·
O=C1NCN(c2ccccc2)C12CCN(C(c1ccnc3ccccc13)c1nnnn1C1CCCCC1)CC2 (stereo not given)	·	·	·	–	·	·
C[C@]12C=CC(=O)C=C1CC[C@@H]1[C@@H]2CC[C@]2(C)C(=O)CC[C@@H]12	–	·	·	–	·	·
CC1=CC2OC3CC4OC(=O)C=CC=CC(=O)OCCC(C)C(O)C(=O)OCC2(CC1)C4(C)C31CO1 (stereo not given)	–	·	·	57	·	·
CCOc1cc2c(cc1OCC)-n1cccc1C(c1ccccc1O)NC2 (stereo not given)	–	–	–	–	–	–
O=c1[nH]c2ccccc2n1C1CCN(C(CCc2ccccc2)c2nnnn2C2CCCCC2)CC1 (stereo not given)	·	·	·	–	·	·
NC1CC2CCCCC2CC1(O)c1ccccc1 (stereo not given)	·	·	·	–	·	·
COc1ccc(N/N=C/c2c(O)n(-c3ccc(C)c(C)c3)c(=O)[nH]c2=O)cc1	–	–	–	–	–	–
C[C@]12CC[C@H]3[C@@H](CCC4=CC(=O)CC[C@@H]43)[C@@H]1CC[C@@H]2O	–	·	·	–	–	–
CN1CCN(Cc2nc3ccccc3c(=O)[nH]2)CC1	–	–	–	55	–	–
c1ccc(-c2ccc(CN3Cc4ccccc4-n4nncc4C3)cc2)cc1	·	·	·	–	·	·
O=c1c2ccccc2nc(/C=C/c2ccccc2F)n1-c1ccccc1O	–	–	–	–	–	–
C[C@]12CC[C@@H](O)CC1=CC(=O)C1C2CC[C@]2(C)C(=O)CCC12 (stereo not given in full)	11	·	–	–	–	–
COCCNC(=O)c1c(NC(=O)c2ccc(Br)o2)n(Cc2ccccc2)c2nc3ccccc3nc12	–	–	830	–	–	–
C=C(C)C(Cc1c(OC)ccc(C(=O)/C=C/c2ccc(O)cc2)c1O)OO (stereo not given)	24	·	·	–	–	–
SMILES	GRIN3A LBD mod	AI-2 QS modul	Mot1-301 SUMO	H9c2 protect	NTR1 ag	AHR act
C[C@]12CCC(=O)C(O)=C1CC[C@@H]1[C@@H]2CC[C@]2(C)C(=O)CC[C@@H]12	12	–	–	–	–	–
O=c1c2ccccc2nc(-c2ccccc2)n1-c1ccccc1O	–	–	–	–	–	63
CCOC(=O)C(O)(c1ccc(NC(=O)c2ccc(Cl)c(Cl)c2)cc1)C(F)(F)F (stereo not given)	11	–	–	–	–	–
O=c1c2ccccc2nc(-c2ccccc2)n1-n1cccc1	11	–	–	–	–	74
COc1ccc(-n2nnnc2C(c2cccs2)N2CCC3(CC2)C(=O)NCN3c2ccccc2)cc1 (stereo not given)	·	·	·	–	·	·
C[C@]12CC[C@@H]3c4ccc(O)c(O)c4CC[C@H]3[C@@H]1CC[C@@H]2O	–	–	–	121	–	–
Fc1ccc(Cn2nnnc2CN2CCC(n3nnc4cc(C(F)(F)F)ccc43)CC2)cc1	–	–	–	–	–	–
C/C(=N\NC(=O)c1ccccc1O)c1c(O)n(C2CCCCC2)c(=O)[nH]c1=O	13	–	–	–	–	–
Clc1ccc(-c2nc3ccc(Cl)cn3c2CN2CCOCC2)cc1	–	–	–	–	–	62
Cc1ccc(-n2c(O)c(/C=N/Nc3ccccc3)c(=O)[nH]c2=O)cc1C	–	–	310	·	–	–
Cc1ccc(C[n+]2c(-c3ccc(C)cc3)cc(-c3ccc(C)cc3)cc2-c2ccc(C)cc2)cc1	–	–	280	–	–	–
O=c1[nH]c(=O)n(Cc2ccco2)c(O)c1C=NCc1cccs1	–	–	–	54	–	–
CC1=CC(C)CC(C)OC(=O)CC(c2ccc(O)cc2)NC(=O)C(Cc2c(Br)[nH]c3ccccc23)N(C)C(=O)C(C)NC(=O)C(C)C1 (stereo not given)	–	·	·	–	·	·
COC(=O)C1=C(c2ccc3ccccc3c2)C[C@@H]2CC[C@H]1N2C(=O)N1CCCCC1	–	·	–	–	–	–
C=CCCC1(C2=CCCCC2)C(=O)NC(=O)NC1=O	15	·	·	–	·	·
CCOc1cc2c(cc1OCC)-n1cccc1C(c1cccc(F)c1F)NC2 (stereo not given)	10	–	–	–	–	–
COC(=O)C1=C(C(=O)OC)SC2(S1)C(C(=O)OC)=C(C(=O)OC)Sc1c2ssc1=O	25	·	·	–	·	·
Clc1ccc(-c2nc3ccc(Cl)cn3c2CN2CCCCC2)cc1	–	–	–	–	·	·
Cc1ccccc1OP(=O)(Oc1ccccc1C)N1CCOCC1	·	·	·	–	·	·
C=C1[C@@H](C)[C@H]2[C@H](Cc3ccccc3)NC(=O)[C@]23OC(=O)/C=C/[C@H](O)CCC[C@@H](C)C/C=C/[C@H]3[C@@H]1O	–	–	–	79	–	–
Cc1cc(OCC(=O)NCc2ccncc2)c2c3c(c(=O)oc2c1)CCCC3	–	–	–	–	–	64
CC1Oc2cc3c(-c4c(O)cc(O)c5c(O)c6c(cc45)OC(C)C(C)C6=O)c(O)cc(O)c3c(O)c2C(=O)C1C (stereo not given)	18	-89	–	–	–	–
